Assay results from PubChem BioAssay (EPA / NIEHS).
Active and inactive are the calls of the source. The calls were made as follows: active = hit-call score of the fitted dose curve at least 0.9, where 1 is the maximum; inactive = score below 0.9.

Experiment: ATG_PPRE_CIS: Attagene CIS-FACTORIAL HepG2 Assay for human Peroxisome Proliferator-activated Response Element (PPRE) (AID 2282958)
Conditions: HepG2 PPRE cis-element reporter, Attagene transcription factor profiling; actives raise or lower the signal
Description: ATG_CIS is a cell-based, multiplexed-readout assay that uses HepG2, a human liver cell line, with measurements taken at 24 hours after chemical dosing in a 24-well plate.ATG_PPRE_CIS is one of 52 assay component(s) measured or calculated from the ATG_CIS assay. It is designed to make measurements of mRNA induction, a form of inducible reporter, as detected with fluorescence intensity signals by Reverse transcription polymerase chain reaction (RT-PCR) and Capillary electrophoresis technology.Data from the assay component ATG_PPRE_CIS was analyzed into 1 assay endpoint. This assay endpoint, ATG_PPRE_CIS, was analyzed with bidirectional fitting relative to DMSO as the negative control and baseline of activity. Using a type of inducible reporter, measures of mRNA for gain or loss-of-signal activity can be used to understand the reporter gene at the transcription factor-level as they relate to the gene PPARA and PPARD and PPARG. Furthermore, this assay endpoint can be referred to as a primary readout, because this assay has produced multiple assay endpoints where this one serves a reporter gene function. To generalize the intended target to other relatable targets, this assay endpoint is annotated to the nuclear receptor intended target family, where the subfamily is non-steroidal.
Human liver HepG2 cells are transiently transfected with multiple reporter transcription units (MRTUs) in 6-well plates using FuGene 6 reagent (Roche; 3 ml FuGene/1 mg DNA). The MRTU constructs are regulated by a cis-regulating element (promoter). […] A major difference between the CIS and TRANS system is that in CIS activities of endogenous TFs are measured, whereas the TRANS assay evaluates changes in activities of exogenous, chimeric NR-Gal4 proteins. […] At the end of 24 hour incubation, total RNA was isolated using TriZol reagent (Invitrogen). The isolated RNA is then reverse-transcribed using oligo(dT) primer and Mo-MLV reverse transcriptase (Invitrogen) with DNAse I (Ambion) treatment for 30 min. The one-tenth of the produced cDNA was amplified by PCR using Taq DNA polymerase (Invitrogen) and two reporter sequence-specific primers. The PCR products were fluorescently labeled by primer extension with 6-arboxyfluorescein (6-FAM) 5'-labeled reporter sequence-specific primer (2 min at 95 C, 20 s at 68 C and 10 min at 72 C) and these products were digested with 5U of HpaI (New England Biolabs) for 2h at 37 C. The fragments were purified using Qiaquick PCR columns (Qiagen), analyzed on an ABI 3130xL genetic analyzer (Applied Biosystems) with peak positions identified by using a set of X-rhodamine (ROX)-labeled MapMarker1000 molecular weight standards (BioVentures). The raw capillary electrophoresis data was processed using Attagraph software (Attagene).

Structure (SMILES)	outcome	AC50
COc1ccc(N=Nc2cc(C)c(N=Nc3ccc(S(=O)(=O)O)cc3)cc2OC)cc1	inactive	–
CCCCCCCC/C=C\CCCCCCCC(=O)OCC	inactive	–
O=C(Nc1ccc([N+](=O)[O-])cc1)Nc1ccc([N+](=O)[O-])cc1 (tested in a mixture with another compound)	inactive	–
NCC1CCCC(CN)C1 (stereo not given)	inactive	–
COc1cc(C(C)C)ccc1C	inactive	–
CCCC(O)C(O)CO (stereo not given)	inactive	–
COC(=O)C=C(C)CCC=C(C)C	inactive	–
Cc1cccc(Nc2ccccc2)c1	inactive	–
COc1cc(Cl)c(OC)cc1N	inactive	–
CC(C)CCOC(=O)c1ccccc1	inactive	–
CCC(C)=O	inactive	–
CCCCCCCCC=CCCCCCCCC1=NCCN1CCO	–	0.261 µM (active)
C=CCCCCCCCCCC	inactive	–
O=C(c1ccccc1)C(O)c1ccccc1 (stereo not given)	inactive	–
C=C(CC(=O)O)C(=O)O	inactive	–
CC(=O)c1ccccn1	inactive	–
CC(=O)C1(C)CC2=C(CCCC2(C)C)CC1C (stereo not given)	–	100 µM (active)
CC1C2CC(CC2C2CCCC(O)C2)C1(C)C (stereo not given)	inactive	–
C[Si](C)(C)O[Si](C)(C)C	inactive	–
CCCCCCCCCCCCCCCC(=O)OC/C=C(C)/C=C/C=C(C)/C=C/C1=C(C)CCCC1(C)C	inactive	–

Structure (SMILES)	outcome	AC50
Cc1ncc([N+](=O)[O-])n1CCO	inactive	–
CS(=O)(=O)OCCCCOS(C)(=O)=O	inactive	–
CC(=O)c1c(C)c([N+](=O)[O-])c(C(C)(C)C)c([N+](=O)[O-])c1C	inactive	–
CC(=O)NCCO	inactive	–
COC(C)(C)CCCC(C)CC=O (stereo not given)	inactive	–
CC=Cc1ccc(OC)c(OC)c1	inactive	–
O=C(O)CCCCCCCCCCCC(=O)O	inactive	–
CC1(C)O[C@@H]2C[C@H]3[C@@H]4CCC5=CC(=O)C=C[C@]5(C)[C@@]4(F)[C@@H](O)C[C@]3(C)[C@]2(C(=O)CO)O1	inactive	–
COc1cc(CCC(C)=O)ccc1O	inactive	–
O=C1OC[C@H](Cc2cccc(O)c2)[C@H]1Cc1cccc(O)c1	inactive	–
CCOC(=O)CN	inactive	–
CCCCCCCCCCCCS(=O)(=O)Cl	inactive	–
CCCC(=O)c1ccccc1	inactive	–
C=Cc1ccncc1	–	13.5 µM (active)
CC(C)=CCCC(C)CCOC=O (stereo not given)	inactive	–
COc1ccc(N)c([N+](=O)[O-])c1	inactive	–
OC[C@H]1O[C@@H](Oc2ccc(O)cc2)[C@H](O)[C@@H](O)[C@@H]1O	inactive	–
Clc1cc(Cl)c(-c2c(Cl)c(Cl)cc(Cl)c2Cl)cc1Cl	inactive	–
CCCCN(CCCC)C(=O)N(CCCC)CCCC	–	61 µM (active)
CCCSc1ccc2nc(NC(=O)OC)[nH]c2c1	inactive	–
